Our source for the Potency and max response values is PubChem BioAssay (NCATS).

One assay has as its system ICS. Description: qHTS profiling for inhibitors of Plasmodium falciparum proliferation (AID 504749). Also: potency is read from the fitted curve at half-maximal effect. Particulars: P. falciparum in erythrocytes, SYBR Green DNA, 72 h; series mostly up to 28.7 µM. In a few lines:
(§1)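 Infected RBCs, 0.3% parasitemia/2.5% Hct final; cpd 72 h, 37 C, 5% CO2; lysis buffer with saponin/triton/SYBR Green I, o/n RT dark; FI 485/535; norm. to artemisinin (0.29 uM) and DMSO.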
(In qHTS, concentration-response curves come from the screen itself.)

The test system of the next assay is JCK. The description is as above. Particulars: P. falciparum in erythrocytes, SYBR Green DNA, 72 h; series mostly up to 28.7 µM. In a few lines: as §1
A further assay concerns N140. The description is as above. Particulars: P. falciparum in erythrocytes, SYBR Green DNA, 72 h; series mostly up to 28.7 µM. In a few lines: as §1
In the next assay the test system is P93_24. Described as above. Particulars: P. falciparum in erythrocytes, SYBR Green DNA, 72 h; series mostly up to 28.7 µM. In a few lines: as §1
For a further assay, the system named is P94_40. The assay is described as above. Particulars: P. falciparum in erythrocytes, SYBR Green DNA, 72 h; series mostly up to 28.7 µM. The method in brief:
as §1

A further assay has as its system PAD. The assay is described as above. Particulars: P. falciparum in erythrocytes, SYBR Green DNA, 72 h; series mostly up to 28.7 µM. In a few lines:
as §1

Another assay deals with PC15. The description is as above. Particulars: P. falciparum in erythrocytes, SYBR Green DNA, 72 h; series mostly up to 28.7 µM. In a few lines:
as §1

Another assay relates to PC26. The description is as above. Particulars: P. falciparum in erythrocytes, SYBR Green DNA, 72 h; series mostly up to 28.7 µM. The method in brief:
as §1

Another assay has as its system PC49. The description is as above. Particulars: P. falciparum in erythrocytes, SYBR Green DNA, 72 h; series mostly up to 28.7 µM. The method in brief: as §1
A further assay concerns SC27B. Described as above. Particulars: P. falciparum in erythrocytes, SYBR Green DNA, 72 h; series mostly up to 28.7 µM. In a few lines:
as §1

The test system of a further assay is TAB109. Described as above. Particulars: P. falciparum in erythrocytes, SYBR Green DNA, 72 h; series mostly up to 28.7 µM. In a few lines: as §1
The next assay concerns TAB113. The description is as above. Particulars: P. falciparum in erythrocytes, SYBR Green DNA, 72 h; series mostly up to 28.7 µM. The method in brief:
as §1

For a further assay, the system named is TAB165. The assay is described as above. Particulars: P. falciparum in erythrocytes, SYBR Green DNA, 72 h; series mostly up to 28.7 µM. In a few lines: as §1
For the next assay, the system named is W2. The description is as above. Particulars: P. falciparum in erythrocytes, SYBR Green DNA, 72 h; series mostly up to 28.7 µM. In a few lines: as §1
The next assay relates to KB-3-1. Description: Cytotoxic Profiling of Annotated Libraries Using Quantitative High-Throughput Screening (AID 1296008). Also: % is scaled to controls: 0 for no effect and ±100 for the full control effect. Particulars: Five cell lines viability, CellTiter-Glo ATP luminescence, 48-72 h; max response: hits give low values. The method in brief:
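Cytotoxicity was measured as CellTiter-Glo ATP luminescence, read after 10 min at room temperature. Compound treatment of the cells lasted 48 or 72 hr at 37 degrees Celsius in a qHTS format.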
On the technique in general: In ATP-based viability assays light output follows the ATP content of the culture.

Inconclusive results are not listed. A number with no mark means an inactive call. Activity calls are given as the source filed them. Calls follow the shape of the dose curve; as a rule, active = well fitted inhibition curve with a large enough effect; inconclusive = small, poorly fitted or top-dose-only effect; inactive = flat fitted curve, though single readings scatter.
Also: nearly all actives have a fitted effect of over 60% in size.

On to `C=CCN1CCCC1CNC(=O)c1cc(S(N)(=O)=O)cc(OC)c1OC` (stereo not given), for which the Potency entry in the assay with ICS, with JCK, in the assay on N140, with P93_24, with P94_40 and in the assay on PAD was “inactive” each time. Also, the Potency entry with PC15, with PC26, with PC49, in the assay on SC27B, with TAB109 and in the assay on TAB113 was “inactive” in each case. The Potency entry in the assay on TAB165 and with W2 was “inactive” in each case. The max response in the assay with KB-3-1 was 5.61%.

With `OC[C@H]1O[C@@H]2O[C@H]3[C@H](O)[C@@H](O)[C@@H](O[C@H]4[C@H](O)[C@@H](O)[C@@H](O[C@H]5[C@H](O)[C@@H](O)[C@@H](O[C@H]6[C@H](O)[C@@H](O)[C@@H](O[C@H]7[C@H](O)[C@@H](O)[C@@H](O[C@H]1[C@H](O)[C@H]2O)O[C@@H]7CO)O[C@@H]6CO)O[C@@H]5CO)O[C@@H]4CO)O[C@@H]3CO`, the Potency entry in the assay with ICS, in the assay on JCK, in the assay on N140, in the assay on P93_24, with P94_40 and in the assay with PAD was “inactive” in each case. In addition, the Potency result in the assay with PC15, in the assay on PC26, in the assay with PC49, in the assay with SC27B, in the assay on TAB109 and with TAB113 was “inactive” each time. Also, the Potency result in the assay on TAB165 and in the assay on W2 was “inactive” throughout. The max response in the assay on KB-3-1 was 3.87%.

On to `Nc1ncnc2c1ncn2CCOCP(=O)(O)O`, for which the Potency entry with ICS, in the assay on JCK, in the assay with N140, in the assay with P93_24, in the assay with P94_40 and with PAD was “inactive” in each case. Further, the Potency entry in the assay on PC15, in the assay on PC26, in the assay on PC49, in the assay with SC27B, in the assay with TAB109 and in the assay with TAB113 was “inactive” each time. The Potency result with TAB165 and with W2 was “inactive” throughout. For the same compound, in the assay on KB-3-1, the max response was -6.33%.

In the case of `C[Si](C)(C)O[Si](C)(C)C`, the Potency result in the assay with ICS, in the assay with JCK, in the assay with N140, in the assay on P93_24, with P94_40 and in the assay with PAD was “inactive” in each case. Also, the Potency result in the assay on PC15, with PC26, in the assay with PC49, in the assay with SC27B, in the assay with TAB109 and in the assay on TAB113 was “inactive” throughout. For the same compound, the Potency entry in the assay on TAB165 and in the assay with W2 was “inactive” throughout. The max response in the assay with KB-3-1 is -5.55%.

`CC1=C(/C=C/C(C)=C/C=C/C(C)=C/C(=O)Oc2c(C)c(C)c3c(c2C)CC[C@@](C)(CCC[C@H](C)CCC[C@H](C)CCCC(C)C)O3)C(C)(C)CCC1`: the Potency result in the assay with ICS, in the assay with JCK, with N140, with P93_24, in the assay on P94_40 and in the assay on PAD was “inactive” in each case. Besides, the Potency entry in the assay on PC15, in the assay on PC26, in the assay on PC49, in the assay on SC27B, in the assay on TAB109 and in the assay on TAB113 was “inactive” each time. In addition, the Potency result with TAB165 and in the assay on W2 was “inactive” in each case. The max response with KB-3-1 was -1.1%.

On to `O=C(O)C1=C(CSc2nnnn2CS(=O)(=O)O)CS[C@@H]2[C@H](NC(=O)[C@H](O)c3ccccc3)C(=O)N12`, for which the Potency entry in the assay with ICS, in the assay on JCK, in the assay on N140, in the assay on P93_24, with P94_40 and with PAD was “inactive” in each case. The Potency result in the assay with PC15, in the assay with PC26, in the assay with PC49, in the assay on SC27B, in the assay with TAB109 and with TAB113 was “inactive” throughout. Besides, the Potency entry with TAB165 and in the assay with W2 was “inactive” each time. For the same compound, in the assay with KB-3-1, the max response is 3.59%.

Take `O=c1[nH]c(=O)n([C@H]2C[C@H](O)[C@@H](CO)O2)cc1/C=C/Br`: the Potency entry with ICS, with JCK, in the assay on N140, in the assay on P93_24, with P94_40 and with PAD was “inactive” throughout. For the same compound, the Potency result with PC15, in the assay on PC26, in the assay on PC49, in the assay on SC27B, with TAB109 and with TAB113 was “inactive” in each case. Moreover, the Potency result with TAB165 and in the assay on W2 was “inactive” throughout. The max response in the assay on KB-3-1 is 1.96%.

Regarding `O=C(O)[C@H]1C(=CCO)O[C@H]2CC(=O)N12`, the Potency result with ICS, in the assay on JCK, with N140, in the assay with P93_24, in the assay on P94_40 and in the assay on PAD was “inactive” each time. The Potency entry in the assay on PC15, in the assay with PC26, in the assay with PC49, in the assay with SC27B, with TAB109 and in the assay on TAB113 was “inactive” each time. Moreover, the Potency entry in the assay on TAB165 and with W2 was “inactive” each time. In the assay with KB-3-1, the max response is 8.73%.

On to `Cc1ncc(C[n+]2csc(CCOP(=O)(O)O)c2C)c(N)n1`, for which the Potency result in the assay on ICS, in the assay on JCK, in the assay on N140, with P93_24, with P94_40 and in the assay on PAD was “inactive” throughout. Further, the Potency result with PC15, with PC26, in the assay with PC49, in the assay with SC27B, in the assay with TAB109 and in the assay on TAB113 was “inactive” throughout. For the same compound, the Potency entry in the assay on TAB165 and in the assay with W2 was “inactive” in each case. Besides, the max response in the assay with KB-3-1 was -2.14%.

With `CC1=CC(=O)NS(=O)(=O)O1`, the Potency entry with ICS, with JCK, in the assay with N140, with P93_24, with P94_40 and in the assay on PAD was “inactive” throughout. The Potency entry with PC15, in the assay on PC26, in the assay with PC49, in the assay with SC27B, with TAB109 and with TAB113 was “inactive” in each case. Further, the Potency result in the assay with TAB165 and with W2 was “inactive” each time. Besides, the max response in the assay on KB-3-1 was -8.51%.

With `CCC(Cc1c(I)cc(I)c(O)c1I)C(=O)O` (stereo not given), the Potency entry in the assay with ICS, with JCK, in the assay with N140, with P93_24, with P94_40 and in the assay on PAD was “inactive” throughout. Also, the Potency entry in the assay with PC15, in the assay with PC26, with PC49, with SC27B, in the assay with TAB109 and in the assay with TAB113 was “inactive” in each case. For the same compound, the Potency result in the assay on TAB165 and in the assay with W2 was “inactive” in each case. In addition, the max response in the assay with KB-3-1 is -4.91%.

Consider `CCc1ncnc2cc(OC)c(OC)cc12`, for which the Potency entry with ICS, in the assay on JCK, in the assay with N140, with P93_24, in the assay on P94_40 and with PAD was “inactive” in each case. The Potency entry in the assay on PC15, in the assay with PC26, in the assay with PC49, in the assay on SC27B, with TAB109 and in the assay with TAB113 was “inactive” in each case. The Potency result in the assay on TAB165 and in the assay with W2 was “inactive” in each case. The max response with KB-3-1 is -4.18%.

Take `O=C(NNCS(=O)(=O)O)c1ccncc1`: the Potency result in the assay on ICS, in the assay with JCK, with N140, with P93_24, in the assay with P94_40 and in the assay on PAD was “inactive” each time. The Potency result in the assay on PC15, with PC26, with PC49, with SC27B, in the assay on TAB109 and in the assay with TAB113 was “inactive” each time. Also, the Potency entry in the assay with TAB165 and in the assay on W2 was “inactive” throughout. In addition, in the assay with KB-3-1, the max response is -1.07%.

Turning to `NCCO/C=C/[C@H](N)C(=O)O`, the Potency result in the assay with ICS, in the assay with JCK, in the assay on N140, in the assay with P93_24, in the assay with P94_40 and in the assay with PAD was “inactive” in each case. In addition, the Potency result in the assay with PC15, with PC26, with PC49, in the assay with SC27B, in the assay on TAB109 and with TAB113 was “inactive” each time. Also, the Potency result with TAB165 and in the assay on W2 was “inactive” throughout. In the assay on KB-3-1, the max response was 0.921%.

On to `CCC(C)[C@@H](N)C(=O)O` (stereo not given in full), for which the Potency entry with ICS, with JCK, in the assay with N140, with P93_24, with P94_40 and in the assay with PAD was “inactive” each time. Further, the Potency entry with PC15, in the assay on PC26, in the assay with PC49, in the assay on SC27B, with TAB109 and with TAB113 was “inactive” in each case. The Potency result in the assay with TAB165 and in the assay on W2 was “inactive” each time. For the same compound, in the assay on KB-3-1, the max response is 1.62%.

With `CCOC(=O)Cc1ccc(-c2ccccc2)cc1`, the Potency entry in the assay with ICS, in the assay on JCK, in the assay with P93_24, with P94_40, in the assay with PAD and with PC15 was “inactive” each time. The Potency entry in the assay on PC26, in the assay on PC49, with SC27B, in the assay with TAB109, with TAB113 and in the assay with TAB165 was “inactive” throughout. In the assay with W2, the Potency entry was “inactive”. Moreover, the Potency with N140 is 224 nM (active). Moreover, the max response with KB-3-1 is 6.55%.
